# Measured values from PubChem BioAssay (NCI).
# This is part of a sample that, as a whole, favours compounds with a hit. Of some 83,000 tested, about 20% had one in any assay.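 Step 1: grow cells in 96-well plates. Step 2: add test compound at a single concentration. Step 3: incubate 48 h. Step 4: record percent growth.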 A number with no mark means an inactive call. Active and inactive are the calls of the source. Rule for the calls: active = growth percent below 10; inactive = the rest.
# Key:
# Experiment in all cases: NCI-60 one-dose screen, 48 h (100 = growth as untreated, 0 = no growth, -100 = all killed)
# [1] = tested on: NCI-H23 lung; conditions: 10 µM unless noted
# [2] = tested on: NCI-H226 lung; conditions: 10 µM unless noted
# [3] = tested on: NCI-H322M lung; conditions: 10 µM unless noted
# [4] = tested on: HOP-62 NSCLC; conditions: 10 µM unless noted
# [5] = tested on: NCI-H460 lung; conditions: 10 µM unless noted
# [6] = tested on: HOP-92 NSCLC; conditions: 10 µM
# [7] = tested on: NCI-H522 lung; conditions: 10 µM unless noted
# [8] = tested on: A549/ATCC NSCLC; conditions: 10 µM unless noted
# [9] = tested on: 786-0 renal; conditions: 10 µM unless noted
# [10] = tested on: COLO 205 colon; conditions: 10 µM unless noted
# [11] = tested on: DU-145 prostate; conditions: 10 µM unless noted
# [12] = tested on: K-562 leukemia; conditions: 10 µM unless noted
# [13] = tested on: MALME-3M melanoma; conditions: 10 µM unless noted
# [14] = tested on: MDA-MB-231 breast; conditions: 10 µM unless noted
# [15] = tested on: SF-268 CNS; conditions: 10 µM unless noted
# [16] = tested on: SF-295 CNS; conditions: 10 µM unless noted
# [17] = tested on: SF-539 CNS; conditions: 10 µM unless noted
# [18] = tested on: UACC-257 melanoma; conditions: 10 µM unless noted
# [19] = tested on: RXF 393 renal; conditions: 10 µM unless noted
Structure (SMILES),growth [1],growth [2],growth [3],growth [4],growth [5],growth [6],growth [7],growth [8],growth [9],growth [10],growth [11],growth [12],growth [13],growth [14],growth [15],growth [16],growth [17],growth [18],growth [19]
CN(C)CCNC(=O)c1ccc(-c2nc3ccc4[nH]ncc4c3c3c2CCC3)cc1,-15.2% (active),10.8%,6.34% (active),5.66% (active),1.65% (active),-29.8% (active),-40.6% (active),7.96% (active),12%,-11.6% (active),5.47% (active),11.3%,-0.0162% (active),-2.41% (active),-8.73% (active),2.24% (active),-31.2% (active),47.7%,
COc1cc(Cn2cc3c(c2)-c2onc(CN4CCCC4)c2CC3)cc(OC)c1OC,86%,88.4%,90.6%,92.8%,109%,92.3%,84.2%,100%,99.4%,109%,75.6%,59.9%,66.5%,91.3%,91.4%,85.8%,92.7%,97.1%,
COc1ccc(-n2c(/C=C3\C(=O)Nc4ccccc43)ccc2CO)cc1,104%,95.3%,104%,95.1%,113%,91.5%,89.6%,97%,99.1%,114%,106%,90.9%,72.2%,95%,99.2%,105%,97.5%,105%,99.7%
COc1cc(-c2nc(-c3ccccc3)[nH]c2-c2ccnc(NCCCNS(=O)(=O)c3cccc(F)c3)n2)ccc1Cl,53.4%,42.1%,87.1%,54%,28.7%,65.1%,32.6%,38%,54.9%,9.39% (active),54.3%,23.4%,64.3%,64.8%,59.4%,25%,69.5%,58.7%,36.1%
O=C(/C=C/c1ccc(F)cc1)c1ccc(O)cc1,95.6%,105%,121%,107%,103%,109%,90.1%,92.2%,95.2%,112%,95.5%,58.7%,118%,100%,101%,104%,93.7%,95.5%,105%
COC(=O)/C=C/c1c(C2(C)NC(=O)c3ccccc3N2)c(=O)oc2ccc(Cl)cc12 (configuration not stated),96.3%,88.1%,95.1%,92.7%,96.3%,88.9%,68.3%,95.2%,96.3%,117%,102%,105%,88.3%,89.2%,92.9%,95.3%,95.8%,98%,69.5%
NS(=O)(=O)c1ccc(Nc2nc(N/N=C/c3ccc(Cl)cc3)nc(Nc3ccccc3)n2)cc1,87.1%,81.4%,93.1%,83.1%,72.2%,91%,79.1%,62.6%,40.3%,73.8%,72.7%,59.9%,88.3%,86.7%,73.7%,58.6%,53.8%,89.5%,-11.5% (active)
CNC(=O)c1c(NC(=O)c2cccc(C(F)(F)F)c2F)sc2c1CCC(=O)C2,8.64% (active),16.2%,82.4%,22.4%,7.32% (active),-21.5% (active),4.78% (active),14.7%,18.1%,-6.56% (active),30.6%,13.2%,6.12% (active),-28.8% (active),16.7%,-6.97% (active),-56% (active),-1.77% (active),-11.4% (active)
N#Cc1c(NC(=O)c2cccc(C(F)(F)F)c2F)sc2c1CCC(=O)C2,11%,-23.9% (active),35.1%,19.4%,9.08% (active),-66.1% (active),3.71% (active),12.3%,14.8%,-8.77% (active),24.6%,1.31% (active),-21.6% (active),-48% (active),11.2%,-19.4% (active),-41.8% (active),-36.3% (active),-67.1% (active)
Cc1ccc(-c2nnc(SCc3ccc(O)c4ncccc34)n2-c2ccccc2)cc1,15.6%,24.4%,19.6%,10.6%,-15.8% (active),-12.5% (active),-5.09% (active),11.3%,25%,25.6%,30.2%,6.04% (active),3.77% (active),23.6%,14.8%,-10.3% (active),5.11% (active),-7.27% (active),-0.61% (active)
Nc1ccccc1NC(=O)c1ccc(NC(=O)C/C=C/c2cccnc2)cn1,22.7%,25.1%,35.9%,27.1%,31.6%,-7.8% (active),0.109% (active),33.5%,31.9%,-21.9% (active),6.29% (active),15.7%,15.6%,41.6%,28.3%,21.8%,9.41% (active),14.5%,-35.5% (active)
CCn1c(SCC(=O)Nc2cccc(C(=O)/C=C/c3ccc(C)cc3)c2)nc2ccccc2c1=O,76.9%,73.4%,86.7%,108%,98.2%,77.7%,81.1%,68%,93.6%,122%,77.2%,55.4%,103%,92.1%,87.2%,104%,86.5%,105%,
CC1(C)CC[C@]23CC[C@]4(C)[C@H](CC[C@@H]5[C@@]6(C)CCCN(CO)C(C)(C)[C@@H]6CC[C@]54C)[C@H]2[C@H]1OC3,86.4%,94.8%,71.9%,98.9%,1.75% (active),77.5%,94.9%,76.8%,83.8%,0.57% (active),50.7%,2.86% (active),101%,65.9%,97.5%,112%,84.6%,110%,
COc1ccc(/C=C(/C)c2ccc3ccc(OC)cc3[o+]2)c(O)c1,53.2%,70.9%,94.7%,92.1%,81.5%,66.7%,53.1%,102%,88.9%,115%,86.1%,31.9%,85.2%,72.7%,88.1%,94.2%,96.1%,89.7%,
COc1cc(/C=C2\C(=O)Nc3cc(Cl)ccc32)ccc1OCc1ccc(F)cc1,101%,91.2%,98.2%,95.9%,99%,89.2%,92.9%,110%,108%,110%,104%,97.7%,92.7%,92.1%,101%,97.1%,95%,109%,
CC(=O)c1cc(C(=O)c2ccc(Br)cc2)n2cc(C)cc(C)c12,102%,86.4%,100%,85.6%,88.7%,99%,85.3%,97.1%,89.4%,97.7%,94.8%,93.1%,111%,90%,89.7%,96%,88.4%,105%,
